Most compounds without a hit are left out; they make up all but 2% or so of the library.
CtBP-E1A blk – qHTS Assay for Inhibitors of the CtBP/E1A Interaction. CtBP / adenovirus E1A interaction (AlphaScreen). AlphaScreen GST-E1A/His-CtBP binding, 1536-well; hits give low values. activity change, % (concentration not given with the values). hit rate 0.49% among 340,000. AID 651724, 2012
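Steps: dispense buffer (Tris pH 8.0, NaCl 300 mM, TCEP 1 mM, BSA, Tween 20); add 5X protein mix (GST-E1A, His-CtBP, 125 nM each); pin 23 nL compound; 2 h at 37 °C, dark; add 5X beads (50 ug/mL); 1 h; read.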
KCNH2 3.1 block – qHTS for Inhibitors of KCHN2 3.1: Mutant qHTS; hit rate 0.95% among 340,000; activity change, % (tested at about 1.8 µM); Potassium voltage-gated channel subfamily H member 2, brain isoform KCNH2 3.1 (human); U2OS KCNH2 3.1, thallium flux FluxOr; hits give low values;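 active means maximum activity change below -70%; inconclusive means maximum activity change from -70% to -50%; inactive means maximum activity change above -50%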;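 further: thallium influx rate constant from kinetic fluorescence after stimulation buffer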
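U2OS cells transduced with KCNH2 3.1 mutant virus (1.77 x 10^8 /mL, 4 h), plated overnight at 37 C, loaded 45 min with FluxOr dye plus Red40 quencher. Thallium flux rate constant from kinetic reads after stimulation buffer, normalised to controls.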
Six1-Eya2 inh – qHTS Assay for Inhibitors of the Six1/Eya2 Interaction; Homeobox protein SIX1 (Homo sapiens) + Protein phosphatase EYA2 (Homo sapiens), …; AlphaScreen GST-Six1/His-Eya2 binding, biochemical; hits give low values; activity change, % (no concentration beside the values); hit rate 0.56% among 360,000; AID 651725, 2012
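Compounds are tested against tagged Six1 and Eya2 proteins bridged by glutathione donor and nickel acceptor beads; after a one-hour incubation at 37 °C without light, AlphaScreen emission is recorded.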
KDM4E inh – qHTS Assay for Inhibitors of Human Jumonji Domain Containing 2E (JMJD2E). JMJD2E catalytic domain, FDH-coupled NADH fluorescence (FDH is formaldehyde dehydrogenase). Potency, µM (doses to about 57.1 µM), inactives show at the highest dose activity change, negative = inhibition, most hits filed as inhibitors. hit rate 1.6% among 230,000. AID 2147, 2009; active means well fitted inhibition curve with a large enough effect, not every such curve was filed as active; inconclusive means small, poorly fitted or top-dose-only effect, or another doubt; inactive means no such curve, though single readings can be large or run the other way;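 further: potency means the concentration at half of the fitted maximal effect; 0% = wells with enzyme and -100% = buffer wells without enzyme; nearly all actives have a fitted effect of over 50% in size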
KCNH2 WT inh – qHTS for Inhibitors of KCHN2 3.1: Wildtype qHTS | U2OS, BacMam KCNH2, thallium flux FluxOr; hits give low values | Voltage-gated inwardly rectifying potassium channel KCNH2 (Homo sapiens), Q12809 | hit rate 0.37% among 340,000 | activity change, % at 1.84 µM;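 active means maximum activity change below -70%; inconclusive means maximum activity change between -70% and -50%; inactive means maximum activity change above -50%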
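U2OS cells were transduced with wild-type KCNH2 virus (2.03 x 10^8 / mL) for 4 h at room temperature, then cultured overnight at 37 C. Thallium flux was read with FluxOr dye. Rate constants were normalized to DMSO controls.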
Active calls of the source: *; ? = inconclusive; · = no result shown; ! = repeats disagree. Unless noted, no stated cut-off is given here; in the data, active means activity change below about -65%; inconclusive means mostly about -30% to -63%; inactive means weaker than that. Unless noted, on the % scale 0 is the no-effect control and ±100 the full control effect.

SMILES	CtBP-E1A blk	KCNH2 3.1 block	Six1-Eya2 inh	KDM4E inh	KCNH2 WT inh
O=C(NCCc1ccncc1)Nc1ccc(Cl)c(Cl)c1	-6	-82*	2	13%	-13
COC(=O)c1[nH]c2ccc(Br)cc2c1NC(=O)C(C)N1CCN(C2CCCCC2)CC1 (stereo unspecified)	-1	-70*	-7	-2%	-72*
COc1ccccc1C(=O)Nc1ccc(S(=O)(=O)N2CCN(C)CC2)cc1	-11	-17	-19	·	0
O=C1CC(N(CCc2ccccc2)C(=S)Nc2ccccc2)C(=O)N1c1ccc(F)cc1 (stereo unspecified)	-16	-80*	-2	3%	-2
CN(C)c1ccnc(Nc2ccccc2)c1C#N	6	-90*	5	-11%	-10
O=C(Nc1ccccc1)/C(=C/c1ccc(F)cc1)NC(=O)c1ccco1	2	-114*	2	·	2
COc1ccc(-c2cc(=O)c3c(O)c(OC)c(OC)c(OC)c3o2)cc1OC	·	·	·	-15%	·
COc1ccc(C2CC(c3ccccc3)=NN2C(=O)COC(=O)CNC(=O)c2ccccc2)cc1 (stereo unspecified)	8	-20	-5	64%	0
CCCN(CCC)CCCNC(=S)Nc1ccc2nc(N3CCN(CC)CC3)cc(C)c2c1	·	14	-2	?	-6
COc1ccc(CC(=O)Nc2nc(C(C)(C)C)cs2)cc1	9	-2	3	·	-2
Cn1ccnc1C(O)(c1nnc(-c2ccccc2)o1)C(F)(F)F (stereo unspecified)	2	-12	-6	-27%	-13
C=CCn1c(SCc2cc(=O)n3ccsc3n2)nnc1C1CCCCC1	3	0	-2	8%	3
O=C(Nn1cc(C(=O)Nc2ccccc2F)c2ccccc2c1=O)c1cnccn1	?	-2	-78*	-3%	-10
Cc1ccc(-c2nnn(CC(=O)N(CC(=O)NC3CCCCC3)c3ccccc3F)n2)o1	-3	-8	-2	·	-20
Cc1ccccc1CNC(=O)CCC(=O)N1CCOc2ccccc21	7	28	1	·	12
O=C(N/N=C/c1ccc([N+](=O)[O-])o1)c1sc2ccccc2c1Cl	·	1	?	-13%	6
O=[N+]([O-])c1ccc2nc[nH]c2c1	-13	-84*	-6	·	-17
Fc1cccc(-c2cc3nc4c(c(NCc5ccco5)n3n2)CCCC4)c1	3	-78*	-8	?	-10
Cc1cc(C)n(CC(=O)n2c3c(c4ccccc42)CCCC3)n1	-2	6	4	-6%	4
COc1cc(N)c(Cl)cc1C(=O)N[C@@H]1CCN(CCCOc2ccc(F)cc2)C[C@@H]1OC	·	·	·	-23%	·
COc1cccc(/C=N/n2c(N)c(S(=O)(=O)c3cccs3)c3nc4ccccc4nc32)c1	-14	-5	-8	?	-2
O=C(NCc1cccnc1)c1ccc(CS(=O)(=O)Cc2ccc(Cl)cc2)o1	4	-9	-1	0%	-9
CC(=O)c1ccc(S(=O)(=O)N2CCCC(N(C)CCc3ccccc3)C2)cc1 (stereo unspecified)	12	-94*	-7	·	?
CCOc1ccccc1/C=C/c1onc(C)c1S(=O)(=O)N1CCC(C(=O)N(CC)CC)CC1	·	-95*	9	·	3
O=C(NNC(=O)c1cccc2ccccc12)c1ccccc1O	?	-41	-29	·	10
C[C@@H](CCc1ccc(O)cc1)NCCc1ccc(O)c(O)c1	·	·	·	20µM*	·
O=C(N/N=C/c1c(O)ccc2ccccc12)C(=O)N1CCCC1	?	-3	-87*	·	11
Cc1cccc(C)c1Nc1nnc(SCc2cn3cccc(C)c3n2)s1	·	-179*	-20	0%	·
CN(CCCNC(=O)c1cc2c(Cl)nc3ccccc3c2s1)Cc1ccccc1	-30	·	-23	-28%	-307*
O=C(Nc1ccccc1)c1ccc(S(=O)(=O)N2CCCCC2)cc1	4	2	3	31%	-11
